From the supplement of paper PMC3334620
Whole data set: some 33,000 sequences, median “E-score (-0.5 to 0.5)” near -0.0059, cut for the highest 2% near 0.26. Many of the other results were omitted from the sample, so the highest values are more common in it than they were.

What follows are sequences tested against T1, Cin5 (UniProt P40917) (assay: PBM E-score (8-mer binding enrichment) (E-score (-0.5 to 0.5)); higher = stronger / more preferred TF binding). Settings: protein concentration: 100 nM; construct: GST-full length.
T1 sequence: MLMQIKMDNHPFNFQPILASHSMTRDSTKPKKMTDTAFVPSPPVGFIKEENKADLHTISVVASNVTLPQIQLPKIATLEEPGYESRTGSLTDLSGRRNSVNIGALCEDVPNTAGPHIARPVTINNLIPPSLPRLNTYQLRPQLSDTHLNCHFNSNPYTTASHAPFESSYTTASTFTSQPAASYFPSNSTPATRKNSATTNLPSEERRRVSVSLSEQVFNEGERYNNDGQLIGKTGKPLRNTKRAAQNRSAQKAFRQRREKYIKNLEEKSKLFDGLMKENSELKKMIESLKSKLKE
Outline: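 The E-score, a modified Wilcoxon-Mann-Whitney statistic, was computed by the Universal PBM Analysis Suite for every ungapped eight-base word pooled with its reverse complement. Scans behind it were normalised with masliner after bound GST-tagged yeast transcription factors were detected with fluorescent anti-GST. The proteins, at about 100-200 nM, had been applied to universal all-10-mer Agilent arrays made double-stranded by primer extension.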

Sequence	PBM E-score
ACGCAAAT	-0.0291
GATATTAC	0.315
CGTAGGTA	-0.0204
GCCACGCC	-0.127
ATAATACG	0.213
ATCTAATC	0.306
GACATAAA	0.239
AGGCTATA	-0.161
ATGGCAAT	0.113
CCCCCCCA	-0.464
CAGTTACC	-0.0935
CAGGTCCC	-0.187
TCATTAAA	0.353
AGGATAGC	-0.064
ACCATACC	-0.0386
AATGGCTC	0.0552
CATTTTAG	0.137
AATGCAAC	0.0401
ATAGGGCA	-0.0914
CAATCTCG	0.0199
AAATGATA	0.279
GTAATAAA	0.2

Sequence	PBM E-score
AGATGATG	0.27
AAATGAAA	0.266
ACTAATTC	0.204
CTGACATA	0.153
ATCTCGCA	0.00313
ACGTTGGC	-0.143
ATCTTTAA	0.0357
CAATAGGC	-0.0915
GATGTCAA	0.0458
ACAATATA	0.269
GTCATTAA	0.279
ATTTAATA	0.295
CACTTACG	0.112
GACAGCTC	-0.237
AGTGAGTA	0.284
AAAATTAA	0.105
AGAAGGTG	0.0112
CGTAATCC	0.383
CATGGATC	-0.00694
AGCTGCTA	-0.0218
ACAAATTA	0.269
CACTGAGG	-0.0826

Sequence	PBM E-score
CCATATGA	-0.0136
ATACATAA	0.286
CTGCTGAA	-0.212
AAAAATTG	-0.0306
ATGCTTAC	0.265
ACGCAATA	0.209
GAACTGGA	0.158
GAGCGAGA	0.166
AAGTTGTC	0.127
AGCTAGGC	-0.14
TGACTCCA	-0.17
CCCATATA	0.178
CACCCAGG	-0.237
AAGTCAGC	0.293
CCTCCGAG	-0.16
CGACTTGA	-0.0696
CTGGCTCA	0.0435
ATTAATTA	0.259
CGTAATTC	0.228
CACTATCG	0.0597
GTAAGCCA	0.264
ATACCTAT	0.176

Sequence	PBM E-score
ATATGATG	0.158
ATTACCAC	0.151
TAAAATAA	0.141
CATTATTA	0.223
ATGGTAGG	-0.0925
GCGCGGAA	0.192
ACTATTAT	0.137
AGAATATA	0.105
AGTCGAGG	-0.168
CAGCTAAG	-0.252
ATCAACGA	0.0637
AAATTAAA	0.214
CTGGTTTC	0.0335
ATATAACC	0.188
CTTTTGAC	-0.0394
CGTGATGA	-0.0266
CGTAGACG	-0.217
AAATAGAT	0.297
AGTTGAAA	-0.0098
